Measurements published in the supplement of paper PMC10849652.
Targets with a hit are over-represented here; the source holds about 7,900 in all. About 0.6% of all pairs of compound and target were hits. Values without a mark were called inactive.

Assays:
Test in all cases: log2 fold change, soluble protein after heating vs DMSO (PISA); higher = thermal stabilisation; K562 cells, 10 uM, 30 min; active = over 0.2 and 3.5 SD of the protein, either way, in both replicates (recomputed)
[1] = compound: CC[C@@H]1C(=O)N(C)c2cnc(Nc3ccc(C(=O)NC4CCN(C)CC4)cc3OC)nc2N1C1CCCC1
Outline: (§1)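 For each measurement, 10 μM compound was applied for 30 min to K562 cells at 2×10^6 cells/mL. Aliquots were heated for 3 min across 48°C-58°C, pooled, and extracted in PBS with 0.5% NP-40 at 4°C; the supernatant after 21,000xg for 90 min was soluble protein. This was quantified by TMTpro 16plex LC-MS/MS with channel sums equalised, and thermal stability was reported relative to control samples from duplicates, on a log2 fold-change scale.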

volasertib = compound: CC[C@@H]1C(=O)N(C)c2cnc(Nc3ccc(C(=O)N[C@H]4CC[C@H](N5CCN(CC6CC6)CC5)CC4)cc3OC)nc2N1C(C)C [volasertib]
Outline: as §1

[2] = compound: CC[C@H](C)N1C=C(C2=C(C=C(C=C21)C3=CN=C(C=C3)N4CCNCC4)C(=O)NCC5=C(C=C(NC5=O)C)C)C
Outline: as §1

epoxomicin = compound: CC[C@H](C)[C@@H](C(=O)N[C@@H]([C@@H](C)O)C(=O)N[C@@H](CC(C)C)C(=O)[C@]1(CO1)C)NC(=O)[C@H]([C@@H](C)CC)N(C)C(=O)C [epoxomicin]
Outline: as §1

[3] = compound: CCn1c(C(=O)N(C2CC2)C2CC2)cc2c3c(ncn3C)c(Nc3cc(C)n(C)n3)nc21
Outline: as §1

[4] = compound: CCn1cc(-c2ccnc3[nH]c(-c4cccc(CN(C)C)c4)cc23)c(-c2ccc(NC(=O)N(C)C)cc2)n1
Outline: as §1

[5] = compound: CN(C)CC(=O)Nc1ccc2[nH]c(=O)c3ccccc3c2c1
Outline: as §1

rosiglitazone = compound: CN(CCOC1=CC=C(C=C1)C[C@H]2C(=O)NC(=O)S2)C3=CC=CC=N3 (racemic) [rosiglitazone]
Outline: as §1

[6] = compound: CN1C2=C(C3=C1C(=O)N(N=C3)CC4=CC(=CC=C4)N)SC(=C2)S(=O)C
Outline: as §1

[7] = compound: CN1CCC(CNc2ccc3ncc(-c4cccc(OC(F)(F)F)c4)n3n2)CC1
Outline: as §1

UniProt P08754, sequence (P08754 whole entry, looked up): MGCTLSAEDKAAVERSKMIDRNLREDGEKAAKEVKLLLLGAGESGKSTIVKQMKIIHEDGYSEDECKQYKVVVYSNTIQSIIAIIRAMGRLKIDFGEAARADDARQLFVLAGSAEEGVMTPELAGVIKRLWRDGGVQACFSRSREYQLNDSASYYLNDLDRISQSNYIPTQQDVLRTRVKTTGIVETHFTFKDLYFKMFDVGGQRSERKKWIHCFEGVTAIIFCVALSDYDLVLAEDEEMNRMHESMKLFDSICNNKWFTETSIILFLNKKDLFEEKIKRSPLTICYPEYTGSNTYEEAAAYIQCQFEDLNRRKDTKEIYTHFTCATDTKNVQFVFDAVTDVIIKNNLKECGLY
UniProt P36915, sequence (P36915 whole entry, looked up): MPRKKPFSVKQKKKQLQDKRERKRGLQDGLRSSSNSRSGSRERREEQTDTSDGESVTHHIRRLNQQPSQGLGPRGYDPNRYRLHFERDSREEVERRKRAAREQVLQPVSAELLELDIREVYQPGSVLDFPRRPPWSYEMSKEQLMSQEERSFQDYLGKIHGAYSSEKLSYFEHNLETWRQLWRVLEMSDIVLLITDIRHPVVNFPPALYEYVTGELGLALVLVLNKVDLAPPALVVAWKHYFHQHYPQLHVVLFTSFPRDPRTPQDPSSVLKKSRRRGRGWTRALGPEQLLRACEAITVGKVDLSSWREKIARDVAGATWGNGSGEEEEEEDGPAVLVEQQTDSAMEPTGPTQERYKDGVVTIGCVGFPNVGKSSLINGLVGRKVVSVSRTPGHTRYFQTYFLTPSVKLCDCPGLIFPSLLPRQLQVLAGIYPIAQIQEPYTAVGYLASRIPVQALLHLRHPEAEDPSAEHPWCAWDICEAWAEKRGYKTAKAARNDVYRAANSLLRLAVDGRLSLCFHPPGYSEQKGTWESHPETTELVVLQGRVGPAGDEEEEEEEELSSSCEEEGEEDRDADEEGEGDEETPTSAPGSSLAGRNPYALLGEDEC
UniProt P54803, sequence (P54803 whole entry, looked up): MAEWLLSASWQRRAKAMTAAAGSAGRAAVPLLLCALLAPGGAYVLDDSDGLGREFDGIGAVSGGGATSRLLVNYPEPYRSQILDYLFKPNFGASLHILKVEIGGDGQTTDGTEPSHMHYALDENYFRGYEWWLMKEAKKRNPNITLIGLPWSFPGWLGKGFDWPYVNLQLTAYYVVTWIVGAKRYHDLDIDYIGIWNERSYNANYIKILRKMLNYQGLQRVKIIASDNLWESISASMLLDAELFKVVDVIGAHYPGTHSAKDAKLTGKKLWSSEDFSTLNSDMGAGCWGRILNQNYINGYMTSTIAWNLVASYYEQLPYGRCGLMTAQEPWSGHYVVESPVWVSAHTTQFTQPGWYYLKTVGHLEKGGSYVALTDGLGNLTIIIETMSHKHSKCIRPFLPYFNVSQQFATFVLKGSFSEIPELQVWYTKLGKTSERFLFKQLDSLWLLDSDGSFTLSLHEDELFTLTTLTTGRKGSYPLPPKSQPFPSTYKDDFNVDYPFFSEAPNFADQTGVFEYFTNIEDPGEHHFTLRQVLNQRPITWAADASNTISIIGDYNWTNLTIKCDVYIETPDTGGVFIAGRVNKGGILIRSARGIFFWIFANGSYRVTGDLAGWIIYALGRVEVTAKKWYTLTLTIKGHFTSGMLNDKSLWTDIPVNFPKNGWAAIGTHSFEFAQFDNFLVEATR
UniProt Q658Y4, sequence (Q658Y4 whole entry, looked up): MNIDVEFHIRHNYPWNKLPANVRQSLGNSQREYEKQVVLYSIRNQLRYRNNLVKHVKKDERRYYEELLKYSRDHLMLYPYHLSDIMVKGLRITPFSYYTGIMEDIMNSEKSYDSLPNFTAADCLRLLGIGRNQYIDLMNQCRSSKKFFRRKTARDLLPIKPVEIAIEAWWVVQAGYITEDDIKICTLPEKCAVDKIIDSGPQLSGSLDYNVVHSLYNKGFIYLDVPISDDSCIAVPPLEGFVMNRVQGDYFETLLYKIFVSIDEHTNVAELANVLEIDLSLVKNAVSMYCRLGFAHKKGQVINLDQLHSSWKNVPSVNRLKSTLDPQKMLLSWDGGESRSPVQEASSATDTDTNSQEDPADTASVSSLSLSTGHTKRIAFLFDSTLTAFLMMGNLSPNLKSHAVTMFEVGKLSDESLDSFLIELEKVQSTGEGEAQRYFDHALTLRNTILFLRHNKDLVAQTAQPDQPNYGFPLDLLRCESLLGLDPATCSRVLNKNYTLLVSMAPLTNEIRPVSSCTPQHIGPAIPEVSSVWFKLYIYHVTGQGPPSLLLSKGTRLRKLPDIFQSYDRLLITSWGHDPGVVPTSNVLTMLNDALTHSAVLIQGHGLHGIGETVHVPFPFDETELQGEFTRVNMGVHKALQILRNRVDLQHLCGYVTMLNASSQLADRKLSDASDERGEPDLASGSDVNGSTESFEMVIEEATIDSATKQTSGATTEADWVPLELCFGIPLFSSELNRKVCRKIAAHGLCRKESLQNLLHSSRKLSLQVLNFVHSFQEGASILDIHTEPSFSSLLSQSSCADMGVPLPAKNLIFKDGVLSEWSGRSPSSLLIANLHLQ
UniProt Q92538, sequence (Q92538 whole entry, looked up): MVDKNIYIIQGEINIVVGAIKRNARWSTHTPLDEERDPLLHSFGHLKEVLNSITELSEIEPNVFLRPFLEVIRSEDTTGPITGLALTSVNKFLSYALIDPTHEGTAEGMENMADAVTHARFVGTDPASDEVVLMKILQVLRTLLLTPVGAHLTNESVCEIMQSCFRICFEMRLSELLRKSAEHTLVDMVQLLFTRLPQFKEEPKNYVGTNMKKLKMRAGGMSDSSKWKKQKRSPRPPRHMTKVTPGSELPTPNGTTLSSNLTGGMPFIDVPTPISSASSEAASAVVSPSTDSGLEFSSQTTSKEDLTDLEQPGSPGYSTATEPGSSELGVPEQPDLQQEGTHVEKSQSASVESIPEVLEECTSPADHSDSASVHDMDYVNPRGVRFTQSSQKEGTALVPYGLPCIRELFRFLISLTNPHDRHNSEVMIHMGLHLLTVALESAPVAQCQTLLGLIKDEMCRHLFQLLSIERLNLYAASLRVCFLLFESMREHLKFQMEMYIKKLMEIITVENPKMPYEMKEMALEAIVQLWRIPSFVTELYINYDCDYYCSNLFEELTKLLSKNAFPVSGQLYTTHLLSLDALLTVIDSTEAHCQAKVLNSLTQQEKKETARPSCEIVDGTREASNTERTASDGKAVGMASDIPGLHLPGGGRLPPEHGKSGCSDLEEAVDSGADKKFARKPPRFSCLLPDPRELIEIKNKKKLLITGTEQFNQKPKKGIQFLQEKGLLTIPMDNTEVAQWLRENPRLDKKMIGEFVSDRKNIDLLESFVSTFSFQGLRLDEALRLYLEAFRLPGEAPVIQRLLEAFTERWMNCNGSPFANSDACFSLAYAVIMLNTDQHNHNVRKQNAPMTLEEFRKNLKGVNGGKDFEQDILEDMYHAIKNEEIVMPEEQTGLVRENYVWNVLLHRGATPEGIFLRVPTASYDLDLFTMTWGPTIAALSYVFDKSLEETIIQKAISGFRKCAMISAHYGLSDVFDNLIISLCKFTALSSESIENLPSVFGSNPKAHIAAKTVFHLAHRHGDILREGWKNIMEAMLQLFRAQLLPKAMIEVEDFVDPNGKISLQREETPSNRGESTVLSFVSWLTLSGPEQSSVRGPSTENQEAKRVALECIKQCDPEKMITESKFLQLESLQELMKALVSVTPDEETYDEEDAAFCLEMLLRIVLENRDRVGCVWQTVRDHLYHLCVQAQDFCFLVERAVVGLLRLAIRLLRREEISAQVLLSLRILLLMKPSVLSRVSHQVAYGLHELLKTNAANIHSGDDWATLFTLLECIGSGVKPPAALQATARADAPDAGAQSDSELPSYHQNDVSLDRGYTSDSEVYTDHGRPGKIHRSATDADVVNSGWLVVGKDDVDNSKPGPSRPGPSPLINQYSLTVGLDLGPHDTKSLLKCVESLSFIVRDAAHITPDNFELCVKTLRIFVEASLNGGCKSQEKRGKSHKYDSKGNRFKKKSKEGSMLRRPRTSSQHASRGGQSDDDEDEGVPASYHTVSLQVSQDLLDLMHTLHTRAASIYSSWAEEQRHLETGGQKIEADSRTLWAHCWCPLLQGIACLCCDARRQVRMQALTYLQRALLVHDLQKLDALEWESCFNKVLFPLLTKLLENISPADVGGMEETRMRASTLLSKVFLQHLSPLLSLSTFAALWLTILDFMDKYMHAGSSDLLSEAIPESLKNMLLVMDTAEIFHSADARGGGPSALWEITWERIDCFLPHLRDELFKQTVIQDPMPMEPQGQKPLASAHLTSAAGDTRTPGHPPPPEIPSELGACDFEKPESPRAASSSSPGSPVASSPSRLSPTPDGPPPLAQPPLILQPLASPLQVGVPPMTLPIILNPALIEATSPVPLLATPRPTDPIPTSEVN
UniProt P52597, sequence (P52597 whole entry, looked up): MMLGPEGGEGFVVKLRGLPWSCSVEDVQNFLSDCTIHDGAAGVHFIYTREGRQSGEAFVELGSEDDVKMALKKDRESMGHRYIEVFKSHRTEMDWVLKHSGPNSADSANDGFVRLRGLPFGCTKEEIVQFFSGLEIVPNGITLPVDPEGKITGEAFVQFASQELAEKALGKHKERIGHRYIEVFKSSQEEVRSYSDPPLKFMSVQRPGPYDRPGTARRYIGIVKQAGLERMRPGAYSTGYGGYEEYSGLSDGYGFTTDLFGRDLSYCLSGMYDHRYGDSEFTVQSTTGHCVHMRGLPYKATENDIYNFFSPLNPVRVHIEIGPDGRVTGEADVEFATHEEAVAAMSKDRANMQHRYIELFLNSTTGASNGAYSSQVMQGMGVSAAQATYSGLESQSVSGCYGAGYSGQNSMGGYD
UniProt P01112, sequence (P01112 whole entry, looked up): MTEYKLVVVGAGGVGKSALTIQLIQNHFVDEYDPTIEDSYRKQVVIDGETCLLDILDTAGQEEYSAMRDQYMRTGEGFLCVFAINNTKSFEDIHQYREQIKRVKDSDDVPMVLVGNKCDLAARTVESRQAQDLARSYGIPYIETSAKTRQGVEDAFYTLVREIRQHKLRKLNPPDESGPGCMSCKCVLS

In the case of FUCA1 (UniProt P04066), the log2 fold change [1] is reported as -1.33 (active), the log2 fold change (volasertib) is reported as -1.73 (active) and the log2 fold change [2] is reported as -0.061. For the same target, the log2 fold change (epoxomicin) was -0.03, the log2 fold change [3] was 0.007 and the log2 fold change [4] was -0.006. It also gave a log2 fold change [5] of -0.025, a log2 fold change (rosiglitazone) of -0.008 and a log2 fold change [6] of -0.017. For the same target, the log2 fold change [7] was -0.141.

With GBF1 (UniProt Q92538) the log2 fold change [1] was -0.086, the log2 fold change (volasertib) was -0.474 (active) and the log2 fold change [2] was 0.059. For the same target, the log2 fold change (epoxomicin) was -0.007, the log2 fold change [3] was -0.07 and the log2 fold change [4] was -0.013. For the same target, the log2 fold change [5] was 0.069, the log2 fold change (rosiglitazone) was 0.081 and the log2 fold change [6] was 0.081. For the same target, the log2 fold change [7] was -0.212.

HEXA (UniProt P06865) was tested, and the log2 fold change [1] was -0.423 (active), the log2 fold change (volasertib) was -0.479 (active) and the log2 fold change [2] was -0.028. It also gave a log2 fold change (epoxomicin) of -0.012, a log2 fold change [3] of 0.022 and a log2 fold change [4] of -0.002. The log2 fold change [5] was -0.021, the log2 fold change (rosiglitazone) was 0 and the log2 fold change [6] was -0.02. The log2 fold change [7] was -0.63 (active).

Work on GGT7 (UniProt Q9UJ14) yielded a log2 fold change [1] of 0.029, a log2 fold change (volasertib) of -0.063 and a log2 fold change [2] of -0.069. For the same target, the log2 fold change (epoxomicin) was 0.079, the log2 fold change [3] was -0.013 and the log2 fold change [4] was -0.124. It also gave a log2 fold change [5] of 0.081, a log2 fold change (rosiglitazone) of 0.005 and a log2 fold change [6] of 0.02. It also gave a log2 fold change [7] of 0.023.

GSR (UniProt P00390) was tested, and the log2 fold change [1] was 0.04, the log2 fold change (volasertib) was 0.034 and the log2 fold change [2] was -0.038. The log2 fold change (epoxomicin) was 0.001, the log2 fold change [3] was -0.023 and the log2 fold change [4] was -0.008. It also gave a log2 fold change [5] of -0.018, a log2 fold change (rosiglitazone) of 0.024 and a log2 fold change [6] of -0.071. It also gave a log2 fold change [7] of -0.02.

GNL1 (UniProt P36915) was tested, and the log2 fold change [1] was -0.095, the log2 fold change (volasertib) was -0.229 (active) and the log2 fold change [2] was 0.027. For the same target, the log2 fold change (epoxomicin) was 0.008, the log2 fold change [3] was -0.006 and the log2 fold change [4] was -0.1. The log2 fold change [5] was 0.024, the log2 fold change (rosiglitazone) was 0.01 and the log2 fold change [6] was -0.083. For the same target, the log2 fold change [7] was -0.053.

GALNT11 (UniProt Q8NCW6) was tested, and the log2 fold change [1] was 0.057, the log2 fold change (volasertib) was -0.223 (active) and the log2 fold change [2] was 0.014. The log2 fold change (epoxomicin) was -0.002, the log2 fold change [3] was -0.038 and the log2 fold change [4] was 0.015. The log2 fold change [5] was -0.079, the log2 fold change (rosiglitazone) was 0.176 and the log2 fold change [6] was 0.013. It also gave a log2 fold change [7] of -0.009.

HNRNPH1 (UniProt P31943) was tested, and the log2 fold change [1] was -0.124, the log2 fold change (volasertib) was -0.583 (active) and the log2 fold change [2] was 0.1. It also gave a log2 fold change (epoxomicin) of 0.018, a log2 fold change [3] of -0.192 and a log2 fold change [4] of -0.025. It also gave a log2 fold change [5] of 0.072, a log2 fold change (rosiglitazone) of 0.025 and a log2 fold change [6] of 0.083. It also gave a log2 fold change [7] of -0.247.

For HNRNPF (UniProt P52597), the log2 fold change [1] was -0.049, the log2 fold change (volasertib) was -0.587 (active) and the log2 fold change [2] was 0.128. It also gave a log2 fold change (epoxomicin) of 0.009, a log2 fold change [3] of -0.066 and a log2 fold change [4] of -0.027. It also gave a log2 fold change [5] of 0.051, a log2 fold change (rosiglitazone) of 0.037 and a log2 fold change [6] of 0.052. It also gave a log2 fold change [7] of -0.153.

In the case of GOLPH3 (UniProt Q9H4A6), the log2 fold change [1] is reported as 0.029, the log2 fold change (volasertib) is reported as 0.008 and the log2 fold change [2] is reported as 0.086. It also gave a log2 fold change (epoxomicin) of 0.084, a log2 fold change [3] of -0.016 and a log2 fold change [4] of -0.059. It also gave a log2 fold change [5] of -0.001, a log2 fold change (rosiglitazone) of 0.037 and a log2 fold change [6] of -0.075. For the same target, the log2 fold change [7] was 0.236 (active).

With HRAS (UniProt P01112) the log2 fold change [1] was -0.014, the log2 fold change (volasertib) was 0.057 and the log2 fold change [2] was -0.028. It also gave a log2 fold change (epoxomicin) of 0.104, a log2 fold change [3] of 0.007 and a log2 fold change [4] of -0.082. For the same target, the log2 fold change [5] was -0.125, the log2 fold change (rosiglitazone) was -0.159 and the log2 fold change [6] was -0.033. It also gave a log2 fold change [7] of 0.048.

For GALC (UniProt P54803), the log2 fold change [1] was -0.275 (active), the log2 fold change (volasertib) was -0.959 (active) and the log2 fold change [2] was -0.009. For the same target, the log2 fold change (epoxomicin) was 0.042, the log2 fold change [3] was 0.012 and the log2 fold change [4] was 0.096. The log2 fold change [5] was 0.01, the log2 fold change (rosiglitazone) was -0.006 and the log2 fold change [6] was -0.011. For the same target, the log2 fold change [7] was -0.403 (active).

In the case of GNS (UniProt P15586), the log2 fold change [1] is reported as -0.272 (active), the log2 fold change (volasertib) is reported as -0.181 and the log2 fold change [2] is reported as -0.045. For the same target, the log2 fold change (epoxomicin) was -0.012, the log2 fold change [3] was 0.018 and the log2 fold change [4] was -0.003. It also gave a log2 fold change [5] of -0.007, a log2 fold change (rosiglitazone) of -0.005 and a log2 fold change [6] of -0.016. The log2 fold change [7] was -0.408 (active).

For FAM91A1 (UniProt Q658Y4), the log2 fold change [1] was 0.062, the log2 fold change (volasertib) was 0.221 and the log2 fold change [2] was -0.007. For the same target, the log2 fold change (epoxomicin) was -0.675 (active), the log2 fold change [3] was -0.08 and the log2 fold change [4] was -0.015. The log2 fold change [5] was -0.003, the log2 fold change (rosiglitazone) was 0.037 and the log2 fold change [6] was 0.001. The log2 fold change [7] was 0.233 (active).

Target GNAI3 (UniProt P08754) has a log2 fold change [1] of 0.089, a log2 fold change (volasertib) of 0.147 and a log2 fold change [2] of -0.011. For the same target, the log2 fold change (epoxomicin) was 0.014, the log2 fold change [3] was 0.036 and the log2 fold change [4] was -0.071. For the same target, the log2 fold change [5] was -0.012, the log2 fold change (rosiglitazone) was -0.101 and the log2 fold change [6] was -0.046. The log2 fold change [7] was 0.075.
